Hits are enriched below; roughly 2.5% of the tested compounds scored in any of these assays.
AI-2 QS mod: Vibrio harveyi AI-2 quorum sensing modulators, primary screen, JMH597 strain, luminescence/OD600 ratio. activity change, % at 7.5 µM. Vibrio harveyi JMH597 AI-2 luminescence/OD600 ratio, 9 h; stronger effect = lower value; strain lacks LuxN and CqsS sensors; 0 = neutral-control median. 0.4% of 300,000 active; in the data active = activity change below about -75%, passing the limit was not always enough;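 also: luminescence divided by OD600 gain over 9 h not by final OD600 alone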
Efflux pump mplx: inhibitors of Candida efflux pumps in yeast, primary screen, S. cerevisiae, Nile Red, multiplex | 0.44% of 330,000 active | inhibition, % at 10 µM | S. cerevisiae Candida pump triplex;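 active = plate passing quality check with inhibition over a set limit, or well fluorescence over plate mean plus 4 SD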;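 also: Nile Red retained in pooled yeast measured as flow cytometry median fluorescence; 0% = buffer negative control and 100% = Enniatin B positive control; higher means more Nile Red kept so more efflux inhibition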
ATG4B inhibitor: ATG4B protease inhibitors, primary screen, biochemical, fluorescence, uHTS; 0.51% of 340,000 active; inhibition, % at 8.33 µM; AID 504462, 2011; ATG4B cleavage of LC3-PLA2, NBD-HPC fluorescence, 1 h; Cysteine protease ATG4B (Homo sapiens), Q9Y4P1; in the data active = inhibition above about 40%
Target sequence (Q9Y4P1 whole entry, looked up): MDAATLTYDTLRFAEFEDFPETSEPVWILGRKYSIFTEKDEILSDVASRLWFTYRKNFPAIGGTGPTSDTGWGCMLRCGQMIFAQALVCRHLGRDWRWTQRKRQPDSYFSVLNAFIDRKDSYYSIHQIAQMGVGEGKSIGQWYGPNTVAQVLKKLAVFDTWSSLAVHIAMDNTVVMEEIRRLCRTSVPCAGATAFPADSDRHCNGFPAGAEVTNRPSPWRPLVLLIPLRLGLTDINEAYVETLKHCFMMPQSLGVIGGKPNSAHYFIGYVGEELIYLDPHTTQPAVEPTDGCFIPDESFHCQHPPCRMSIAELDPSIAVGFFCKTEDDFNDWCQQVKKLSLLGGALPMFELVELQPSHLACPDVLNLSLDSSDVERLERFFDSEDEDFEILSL
Mot1-301 SUMO: yeast Mot1-301 growth rescue at high temperature, primary screen, SUMOylation pathway inhibitor project, S. cerevisiae, ATP luminescence, 38.5C | growth rescue, % at 18.8 µM | 1% of 320,000 active | S. cerevisiae Mot1-301 growth rescue; percent above DMSO median, 100 means doubled;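 active = every valid replicate shows activation above 250% relative to neutral control wells; inactive = the rest, any valid replicate at or below 250%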;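 also: OY570 slx delta 5 strain wells were the positive control but not used for scaling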
V-ATPase pH: regulators of yeast V-ATPase proton pumping, primary screen, pHLuorin cytosolic pH fluorescence. S. cerevisiae. AID 504577, 2011. response, % at 10 µM. 0.37% of 350,000 active; in the data active = response mostly above about 7.3%, no sharp cut-off; inactive = mostly below about 5.4%; also: actives read high
JMH597 growth: Vibrio harveyi growth inhibition, confirmation, counter-screen for AI-2 quorum sensing project, JMH597 strain, OD600 absorbance; shares compounds with AI-2 QS mod; 9 h; lacks LuxN and CqsS sensors; growth inhibition, % at 7.5 µM; 1% of 750 active; AID 2726, 2010;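 active = every replicate shows growth inhibition above 50%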
BB721 const-QS lum: luminescence inhibition in constitutive-on V. harveyi, confirmation, counter-screen for LuxS inhibitor project, strain BB721, luminescence readout; Vibrio harveyi BB721 luminescence, 9 h; AID 2727, 2010; inhibition, % at 7.5 µM; shares compounds with AI-2 QS mod; 95% of 750 active;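 active = inhibition above about 80% in every replicate, not just on average, limit read from the data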
BB721 growth: growth inhibition of V. harveyi BB721, confirmation, cytotoxicity control for AI-2 quorum sensing inhibitors, strain BB721, absorbance OD600; shares compounds with AI-2 QS mod; Vibrio harveyi BB721 growth, 9 h; growth inhibition, % at 7.5 µM; 3% of 750 active;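 active = every replicate shows growth inhibition above 50%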
AI-2 QS JMH597: Vibrio harveyi AI-2 signaling luminescence modulation – JMH597 strain, confirmation | shares compounds with AI-2 QS mod | Vibrio harveyi JMH597 AI-2 quorum sensing luminescence, 9 h; luxN and CqsS knockout, AI-2 only | inhibition, % at 7.5 µM | 97% of 750 active;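 active = every replicate shows more than 75% inhibition of signal versus neutral control wells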
Active calls of the source: *; ! = repeats disagree.

Results for O=C(Cc1ccccc1)OCC(=O)c1ccccc1 ?
AI-2 QS mod: -80.1*; Efflux pump mplx: 0.1; ATG4B inhibitor: -1.9; Mot1-301 SUMO: 21.0; V-ATPase pH: -2.9; JMH597 growth: 18.6; BB721 const-QS lum: 96.0*; BB721 growth: 3.3; AI-2 QS JMH597: 97.5*

How did COC(=O)C1=C(c2ccc(OC(F)(F)F)cc2)C[C@@H]2CC[C@H]1N2C(=O)NCCOc1ccc(OC)cc1 do in these assays?
Efflux pump mplx: 0.1; ATG4B inhibitor: -10.5; Mot1-301 SUMO: -23.7; V-ATPase pH: 6.4

Results for CCc1ccc(NC(=O)CN2CC(c3ccccc3)CC2=O)cc1 (centres undefined) ?
AI-2 QS mod: -81.5*; Efflux pump mplx: 0.0; ATG4B inhibitor: -7.3; Mot1-301 SUMO: -23.8; V-ATPase pH: 4.4; JMH597 growth: 20.8; BB721 const-QS lum: 87.8*; BB721 growth: 9.8; AI-2 QS JMH597: 92.3*

How did O=C1NC(=S)N(c2ccccc2)C(=O)/C1=C/c1ccco1 do in these assays?
AI-2 QS mod: 15.9; Efflux pump mplx: -0.2; ATG4B inhibitor: 58.6*; Mot1-301 SUMO: 6.7; V-ATPase pH: 7.6*

How did O=C(Cc1ccccc1)OCC(=O)c1ccc(F)cc1 do in these assays?
Efflux pump mplx: 0.1; ATG4B inhibitor: -0.5; Mot1-301 SUMO: 44.8; V-ATPase pH: -1.6

Results for COc1ccc(CN2C(=O)NC(=O)/C(=C\c3ccco3)C2=O)cc1 ?
AI-2 QS mod: 23.6; Efflux pump mplx: 0.2; ATG4B inhibitor: 8.1; Mot1-301 SUMO: 22.2; V-ATPase pH: 4.2

How did COc1ccc(CN2C(=O)NC(=O)/C(=C/c3ccc([N+](=O)[O-])s3)C2=O)cc1 do in these assays?
AI-2 QS mod: 85.6; Efflux pump mplx: 0.1; ATG4B inhibitor: 3.8; Mot1-301 SUMO: -27.9; V-ATPase pH: 132.8*

How did COc1ccc(C2=NCC(=S)Nc3ccc(Cl)cc32)cc1OC do in these assays?
AI-2 QS mod: 17.5; Efflux pump mplx: 0.0; ATG4B inhibitor: -7.2; Mot1-301 SUMO: 20.6; V-ATPase pH: -1.9

Results for CCOP(=O)(CCP(=O)(OCC)OCC)OCC.C[CH2][Sn]([Cl])([Cl])[CH2]C ?
ATG4B inhibitor: -4.8; V-ATPase pH: -1.4

Results for CCOC(=O)c1cccc(C2=C(CNC(=O)c3ccc([N+](=O)[O-])cc3)[C@H]3CC[C@@H](C2)N3Cc2ccccc2)c1 ?
V-ATPase pH: 0.0

How did Nc1nonc1C(=O)N/N=C/c1ccc([N+](=O)[O-])o1 do in these assays?
AI-2 QS mod: -83.9*; Efflux pump mplx: 0.3; ATG4B inhibitor: 5.8; Mot1-301 SUMO: 16.2; V-ATPase pH: 1.0

How did O=c1[nH]c(=O)n(-c2ccccc2)c(O)c1/C=C/C=Nc1ccccc1 do in these assays?
AI-2 QS mod: 10.5; Efflux pump mplx: -0.1; ATG4B inhibitor: -5.9; Mot1-301 SUMO: 3.1; V-ATPase pH: -2.4

What do the screens show for `CCOC(=O)[C@@]1(C#N)[C@@H]2C=CC(C(N)=O)=CN2[C@@H](C(N)=O)[C@@H]1c1cccc(Cl)c1`?
AI-2 QS mod: 37.1; Efflux pump mplx: -0.4; ATG4B inhibitor: 93.8*; Mot1-301 SUMO: 1.0; V-ATPase pH: 0.7

How did CN1C(=O)NC(=O)C2(CCCC2)C1=O do in these assays?
ATG4B inhibitor: -6.4; V-ATPase pH: -1.3

What do the screens show for `S=C1CN=C(c2ccccc2)c2cc(Cl)ccc2N1`?
AI-2 QS mod: 10.7; Efflux pump mplx: -0.2; ATG4B inhibitor: 4.9; Mot1-301 SUMO: 2.7; V-ATPase pH: 25.0*

What do the screens show for `COc1ccc(OCC(=O)N2CCN(Cc3ccc(SC)cc3)CC2)cc1`?
AI-2 QS mod: 14.6; Efflux pump mplx: 0.3; ATG4B inhibitor: 0.9; Mot1-301 SUMO: 262.0*; V-ATPase pH: 1.4

How did C=CCn1c(=O)c(C=Nc2c(OC)cccc2[N+](=O)[O-])c(O)n(CCCC)c1=O do in these assays?
AI-2 QS mod: 10.0; Efflux pump mplx: 0.3; ATG4B inhibitor: 6.4; Mot1-301 SUMO: 8.7; V-ATPase pH: 0.3

Results for CCCCCCC[n+]1ccc(-c2cc[n+](CCCCCCC)cc2)cc1 ?
AI-2 QS mod: 18.1; Efflux pump mplx: 1.1; ATG4B inhibitor: 8.8; Mot1-301 SUMO: -11.5; V-ATPase pH: 5.7

What do the screens show for `O=C1COc2ccc(C(=O)COC(=O)Cc3ccccc3)cc2N1`?
AI-2 QS mod: -90.0*; Efflux pump mplx: 0.0; ATG4B inhibitor: 3.4; Mot1-301 SUMO: 4.8; V-ATPase pH: 1.0; JMH597 growth: -6.2; BB721 const-QS lum: 96.4*; BB721 growth: -37.4; AI-2 QS JMH597: 97.5*

How did CCOC(=O)[C@@]1(C#N)C(c2ccc(Cl)c(Cl)c2)[C@H](C(N)=O)N2C=C(C(C)=O)C=C[C@H]21 (some centres undefined) do in these assays?
AI-2 QS mod: 19.3; Efflux pump mplx: -0.2; ATG4B inhibitor: -16.6; Mot1-301 SUMO: 3.0; V-ATPase pH: -3.1

What do the screens show for `O=C1NC(=O)N(Cc2ccc(F)cc2)C(=O)/C1=C\c1ccc([N+](=O)[O-])s1`?
AI-2 QS mod: 24.0; Efflux pump mplx: 0.1; ATG4B inhibitor: 12.5; Mot1-301 SUMO: 144.8; V-ATPase pH: 101.2*

Results for COC(=O)C1=C(N)Oc2c(c(=O)oc3ccccc23)C1c1cccnc1 (centres undefined) ?
AI-2 QS mod: -6.9; Efflux pump mplx: 0.1; ATG4B inhibitor: 5.9; Mot1-301 SUMO: -25.0; V-ATPase pH: 27.1*

Results for C[C@]12CCC3C(CC[C@@H]4C[C@H](O)CC[C@]34C)C1CCC2=O (some centres undefined) ?
Efflux pump mplx: 0.0; ATG4B inhibitor: -0.6; Mot1-301 SUMO: -5.1; V-ATPase pH: 6.2

What do the screens show for `ClC1C(Cl)C(Cl)C(Cl)C(Cl)C1Cl` (centres undefined)?
Efflux pump mplx: -0.1; ATG4B inhibitor: 0.4; Mot1-301 SUMO: 331.0*!; V-ATPase pH: 1.8

Results for CCOC(=O)[C@]1(C#N)[C@@H]2C=CC(C(N)=O)=CN2[C@@H](C(N)=O)[C@@H]1c1ccc(F)cc1 ?
AI-2 QS mod: 47.9; Efflux pump mplx: 0.0; ATG4B inhibitor: 48.2*; Mot1-301 SUMO: -11.7; V-ATPase pH: -4.2

Assay outcomes as filed in PubChem.
